According to PubChem BioAssay (NCI):
Where “and” joins values, the source holds several entries; their conditions need not be identical. Equal values may be shown once. This is part of a sample that, as a whole, favours compounds with a hit. Of some 83,000 tested, about 20% had one in any assay.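 The test compound was applied at a single concentration to cells in 96-well plates for 48 hours, and percent growth was recorded.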 Calls of active or inactive are those of the source. The calls were made as follows: active = growth percent below 10; inactive = the rest.

test system: MDA-MB-468 breast; test: NCI-60 one-dose screen, 48 h (100 = growth as untreated, 0 = no growth, -100 = all killed); conditions: 10 µM unless noted

| Compound | growth |
| --- | --- |
| O=C(CCCCCCc1nc2ccc(Br)cc2[nH]1)NO | -1.04% (active) |
| CO/N=C(/C(=O)NC1C(=O)N2C(C(=O)O)=C(COC(N)=O)CSC12)c1ccco1 (stereo not drawn) | 109% (inactive) |
| COc1ccc2oc(=O)cc(C3c4ccc([nH]4)C(c4cc(=O)oc5ccc(OC)cc45)c4ccc([nH]4)C(c4cc(=O)oc5ccc(OC)cc45)c4ccc([nH]4)C(c4cc(=O)oc5ccc(OC)cc45)c4ccc3[nH]4)c2c1 (stereo not drawn) | -38.6% (active) |
| O=c1[nH]cnc2c1ncn2C1OC(CO)C(O)C1O (stereo not drawn) | 123% (inactive) and 113% (inactive) and 111% (inactive) |
| CCOC(=O)c1c(Nc2ccccc2)nn2c(-c3ccc(OC)cc3)ccnc12 | 91.1% (inactive) |
| CCCCC/C(C)=N\NC(N)=S | -6.78% (active) |
| CN1CCN(c2ccc(NC(=O)c3cncnc3Nc3ccc4c(ccn4Cc4cccc(F)c4)c3)cc2)CC1 | 44.9% (inactive) |
| COc1ccc(CN2c3ccccc3Oc3ccccc32)cc1F | 44.3% (inactive) |
| CC1(C)CN(Cc2ccccc2)CCN1Cc1ccccc1 | 106% (inactive) |
| O=C(Cn1c(C(=O)c2ccccc2)nc2ccccc21)c1ccc(F)cc1 | 35.1% (inactive) |
| CC(C)=CCC/C(C)=C/CC/C(C)=C/CC/C(C)=C/CSC[C@H](NC(=O)CCCCCN1CCN(C)CC1)C(=O)NC1CCCCC1 | 79.2% (inactive) |
| O=C(Cc1ccc(/C=C/C(=O)c2ncc[nH]2)cc1)Nc1ccc(C(F)(F)F)cc1 | 15.1% (inactive) |
| NC1=C(c2nn[nH]n2)C(c2ccccc2Cl)c2ccc3ccccc3c2O1 (stereo not drawn) | 55.3% (inactive) |
